# Screening results as filed in PubChem.
# Shown are actives, neighbours in structure and some others; about 3.8% of the full set was active somewhere.
# A549 tox = A549 cytotoxicity, counter-screen for Nrf2 inhibitors; A549 ARE-Fluc cells, CellTiter-Fluor viability, 18-24 h; Potency, µM (doses to about 46 µM), for the others: top-dose activity change, negative = cytotoxicity, usual class: inhibitors; 0.16% of 390,000 active; AID 504648; also: % is scaled to controls: 0 for no effect and ±100 for the full control effect
#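 A549 ARE_Fluc cells in 5% FBS OPTI-MEM were exposed to compounds in concentration-response for 18-24 h at 37 deg C. Viability was read by CellTiter-Fluor fluorescence (Ex 405/Em 525) after 30 min, before the luciferase read.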
# Nrf2 inh = blocks Nrf2 signaling. Potency, µM (doses to about 46 µM), for inactives: at the highest dose activity change, negative = inhibition, usual class: inhibitors. A549 ARE-Fluc reporter, luciferase luminescence, 18-24 h. AID 504444. 2.1% of 360,000 active; also: % is scaled to controls: 0 for no effect and ±100 for the full control effect; nearly all actives have a fitted effect of over 60% in size
#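 In this cell-based qHTS, ARE-driven firefly luciferase in A549 cells reports Nrf2 activity; the luminescent signal after BugLite lysis is the measured value, with a prior CellTiter-Fluor read for cell health.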
# IDH1 R132H inh = inhibitors of human mutant IDH1 R132H. AID 602179. 0.093% of 390,000 active. Potency, µM (highest dose often 76.6 µM), without a hit: at the top dose activity change, negative = inhibition, hits mostly inhibitors. IDH1-R132H enzyme, NADPH consumption, diaphorase/resazurin fluorescence. O75874; also: % is scaled to controls: 0 for no effect and ±100 for the full control effect; nearly all actives have a fitted effect of over 65% in size
# Target sequence (O75874 whole entry R132H, stated change not applied): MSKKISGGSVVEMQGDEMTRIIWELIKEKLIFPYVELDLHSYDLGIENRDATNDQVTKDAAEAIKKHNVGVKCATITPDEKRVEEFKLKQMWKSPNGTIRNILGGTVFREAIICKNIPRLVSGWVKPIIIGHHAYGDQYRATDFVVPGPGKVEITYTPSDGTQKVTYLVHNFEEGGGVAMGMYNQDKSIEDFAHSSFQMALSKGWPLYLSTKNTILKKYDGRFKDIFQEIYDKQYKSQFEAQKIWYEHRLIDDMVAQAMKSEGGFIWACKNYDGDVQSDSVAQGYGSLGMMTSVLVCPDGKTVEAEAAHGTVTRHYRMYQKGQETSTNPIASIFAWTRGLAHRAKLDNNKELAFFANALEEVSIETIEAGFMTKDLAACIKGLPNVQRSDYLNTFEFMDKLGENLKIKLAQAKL
#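 IDH1-R132H (0.5 ug/mL dispensed) in pH 7.5 Tris buffer was preincubated 30 min with compound, then given a substrate mix of 0.016 mM NADPH and 2 mM alpha-KG for 80 min at room temperature; remaining NADPH was read by diaphorase/resazurin fluorescence.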
# Nrf2 ARE act = Nrf2 pathway activation; 0.31% of 410,000 active; Potency, µM (series often up to 46.1 µM), without a hit: at the highest dose activation, most hits filed as activators; AREc32 ARE-luciferase reporter (MCF7-derived line), luminescence, 24 h; also: % of control where 0% means no effect; nearly all actives have a fitted effect of over 65% in size
#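 Nrf2 activation is followed as ARE-luciferase induction in the AREc32 line after one day of compound treatment; luminescence is read with Steady-Glo.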
# ELG1 DNA repair = ELG1-dependent DNA repair inhibition | Potency, µM (doses to about 46.1 µM), without a hit: at the highest dose activity change, negative = inhibition, usual class: inhibitors | HEK293T ELG1-luciferase reporter, luminescence, 16 h; DNA damage induced by 5-fluorouridine | AID 504467 | 2.3% of 330,000 active; also: % is scaled to controls: 0 for no effect and ±100 for the full control effect; nearly all actives have a fitted effect of over 55% in size
#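 Overnight (16 hr) co-exposure of 2,000 cells/well to 5-fluorouridine and compound at 37 °C preceded detection. Luciferase was quantified via ONE-Glo luminescence; loss of signal denotes inhibition.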
# * marks the source's active call; other numbers are inactive results; ? = inconclusive; · = not tested or not shown; [ ] = another dose, or the depositor's remark. Calls follow the shape of the dose curve; as a rule, active = well fitted curve in the direction sought with a large enough effect; inconclusive = small, poorly fitted or top-dose-only effect, or another doubt; inactive = no such curve, though single readings can be large; an effect the other way counts as inactive or inconclusive. Potency is read from the fitted curve at half-maximal effect.
SMILES,A549 tox,Nrf2 inh,IDH1 R132H inh,Nrf2 ARE act,ELG1 DNA repair
O=C(NCc1ccc(Cl)cc1)C1CCCN(c2ncnc3c2nc2n3CCCCC2)C1 (stereo not drawn),-3%,0%,1%,0%,15µM*
CCCCN(C)S(=O)(=O)c1cc(-c2cc(C)no2)ccc1C,-3%,?,6%,0%,·
COc1cc(C2C(=O)N(C3CCCCC3)CC(=O)N2CCC2=CCCCC2)ccc1OC(C)C (stereo not drawn),6%,·,20%,0%,·
Cc1ccc(CCNS(=O)(=O)c2ccc3c(c2)C(C(C)C)C(=O)N3)cc1 (stereo not drawn),6%,-26%,9%,-1%,·
OC(CNc1ncnc2sccc12)c1ccccc1 (stereo not drawn),2%,-5%,0%,0%,?
COc1cccc(CNC(=O)Cn2nc(N3CCN(c4ccccc4OC)CC3)ccc2=O)c1,17%,18%,2%,-1%,·
CCOC(=O)c1[nH]c2cc3c(cc2c1NC(=O)CN1CCCC1)OCO3,0%,4%,0%,0%,7%
CSc1nc(-c2ccc(C)cc2)nc(C(Cl)Cl)n1,?,-25%,1%,0%,?
C/C(=N\NC(=O)Cn1c(C)nc2ccccc21)c1cccs1,-10%,16µM*,5%,2%,-11%
CCN(CC)S(=O)(=O)c1ccc(Cl)c(NC(=O)COC(=O)c2cccn2C)c1,-25%,?,4%,0%,15µM*
CC(C)c1cnc2c(c1SCC(=O)c1ccccc1)c(=O)n(C)c(=O)n2C,0%,·,-5%,24%,·
Cc1ccc(CNCc2cn[nH]c2-c2ccc(C)cc2)cc1,19%,-5%,·,·,·
Cc1c(NS(=O)(=O)c2ccc3c(c2)OCCO3)cccc1-c1nc2cccnc2s1,-11%,21µM*,-12%,0%,?
CCn1cc(C(=O)NC(C)c2ccccc2)c(=O)c2cc(S(=O)(=O)N3CCc4ccccc4C3)ccc21 (stereo not drawn),11%,-10%,-9%,-1%,·
COc1ccc(C2/C=C\CN([S+](=O)([O-])c3ccc4ccccc4c3)C(C)C(=O)N2Cc2ccc(F)cc2)cc1 (stereo not drawn),-1%,-6%,·,·,·
Cc1nc2ccccn2c1C(=O)NCc1ccc2c(c1)OCO2,7%,-12%,5%,0%,16µM*
Cc1ccc(CNC(=O)C(C)n2ccc3cc(S(=O)(=O)N4CCCC4)ccc32)cc1 (stereo not drawn),-4%,?,-1%,4%,·
COc1ccccc1NC(=O)c1cc2c(CO)cnc(C)c2oc1=Nc1cc(OC)c(OC)c(OC)c1,0%,9%,1%,0%,1%
CCCCN1C[C@H](COC(=O)CCC)Oc2cccc(F)c2S1(=O)=O,-6%,-3%,6%,-1%,·
CCOC(=O)c1sc(N2C(=O)C(O)=C(C(=O)c3ccc(C)o3)C2c2cccc([N+](=O)[O-])c2)nc1C (stereo not drawn),?,23µM*,-10%,1%,?
Cc1nn(-c2ccccc2)c(N2CCCC2)c1/C=N/NC(=O)c1cccc(S(=O)(=O)Nc2ccc(Cl)cc2)c1,?,5.8µM*,-2%,0%,?
Cc1ccc(/C(O)=C/c2nc3ccccc3oc2=O)cc1,-9%,-18%,8%,13µM*,2%
CC(=O)Nc1ccc(-c2csc(NC(=O)CCCc3cccs3)n2)cc1,2%,9%,0%,0%,18µM*
COc1ccc(Oc2c(Cl)cnn(-c3ccc(C)cc3)c2=O)cc1,-1%,·,10%,13µM*,6%
COc1ccc(CNc2nc(S(=O)(=O)c3ccccc3)c(Cl)s2)cc1OC,-22%,15µM*,-1%,3%,?
SMILES,A549 tox,Nrf2 inh,IDH1 R132H inh,Nrf2 ARE act,ELG1 DNA repair
CCCCc1nc2c(C)c(N)cnc2n1Cc1cccc([N+](=O)[O-])c1,2%,-4%,-9%,-1%,-19%
COc1ccc(-c2cc3nc(C)cc(C)n3n2)cc1,-5%,?,16%,26%,?
CCOc1ccccc1OCCCCn1c(-c2ccc(Cl)cc2)nc2ccccc2c1=O,-1%,15%,21%,5%,·
CCCNC(=O)Cc1c(C)n(C(=O)c2ccc(Cl)cc2)c2ccc(OC)cc12,-20%,18µM*,-20%,0%,?
O=C(c1ccco1)N1CCN(C(=O)C2CC(=O)N(c3ccccc3)C2)CC1 (stereo not drawn),4%,4%,1%,0%,9%
O=C(CNC(=O)c1ccccc1)NCC(=O)OCC(=O)c1ccc2ccccc2c1,0%,-6%,·,·,·
Cc1cccc(CNC(=O)CCCN2C(=O)c3cccnc3Oc3ccccc32)c1,-1%,-8%,-16%,1%,·
O=c1[nH]c(C2CCN(S(=O)(=O)c3ccccc3C(F)(F)F)CC2)nc2c1nnn2Cc1cccc(F)c1,?,23µM*,-1%,2%,?
FC(F)Oc1ccc(NC(=S)NCc2ccccc2)cc1Cl,?,23µM*,0%,0%,0%
Cc1ccc(Nc2nc(NCc3ccco3)nc3nccnc23)c(C)c1,0%,5%,·,·,·
O=C1Cc2cc(S(=O)(=O)N3CCN(c4cccc(C(F)(F)F)c4)CC3)ccc2N1,13%[92.2 µM],6%[92.2 µM],·,·,·
NNC(=O)c1[nH]c2ccc(Cl)cc2c1-c1ccccc1,-21%,9%,-28%,3%,16µM*
COc1ccc(OC)c(-n2c(SCC(=O)NCC3CCCO3)nc3ccccc3c2=O)c1 (stereo not drawn),-13%,-10%,-4%,0%,13%
CCc1cc2c(=O)c(-c3nc(C)cs3)c(CCCC(=O)O)oc2cc1O,1%,0%,10%,3%,-8%
COc1cccc(N2CCN(C(=O)c3cc(-c4ccc(F)cc4)[nH]c3C)CC2)c1,-23%,?,4%,8%,21µM*
O=C(NCc1ccco1)C(c1ccco1)N(Cc1cccs1)C(=O)Cn1nnc2ccccc21 (stereo not drawn),10%,11%,1%,-1%,?
COc1ccc(NC(=O)CSc2oc(-c3ccc(F)cc3)nc2S(=O)(=O)c2ccc(C)cc2)c(OC)c1,-2%,4%[9.27 µM],0%,1%,·
COc1ccc(NC(=O)c2c(C)oc3ccc(O)c(CN4CCC(C)CC4)c23)cc1Cl,-3%,2%,-11%,-1%,·
O=C1N[C@H](Cc2ccccc2)COC(=O)[C@H](Cc2ccc(F)cc2)CC/C=C/C[C@H]1CC(=O)N(CCO)Cc1ccccc1,-14%,?,-17%,0%,?
CCc1ccc(Nc2n[n+](-c3ccccc3)c(-c3ccc(OCc4ccccc4)cc3)s2)cc1,-3%,?,17%,-3%,13µM*
O=C(NC(=S)Nc1cc(Cl)ccc1N1CCOCC1)c1ccccc1[N+](=O)[O-],15%,-6%,-5%,5%,16µM*
Nc1ccccc1C=C1Cc2ccccc2C1=O,2%,?,0%,2.8µM*,·
CN(C)c1ccc(/C=c2\sc3nc(-c4ccccc4)nn3c2=O)cc1,·,·,·,·,3%
CC(=O)c1ccc(NC(=O)CSc2nc3nn(-c4ccccc4)c(=O)c-3c3n2CCCCC3)cc1,6%,-11%,-1%,2%,·
Cc1nc(SCc2nc3ccccc3[nH]2)c2oc3cc(Br)ccc3c2n1,-1%,-14%,·,10%,18µM*
